Records with an inconclusive call do not appear. Unless noted, calls come from the whole dose curve; as a rule, active = well fitted curve in either direction with a large enough effect (not every such curve was filed as active); inconclusive = small, poorly fitted or top-dose-only effect, or another doubt; inactive = flat fitted curve, though single readings scatter.
Experiments:
[1] = AP1 Signaling Pathway (AID 357); conditions: ME-180 AP-1-bla reporter, EGF-induced, beta-lactamase ratio, 5 h; at 17.2 µM (top of the series) unless noted;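 note: ME-180 reporter cells stimulated with EGF at its EC50 level; % is set by controls: 0 for no effect and ±100 for the full control effect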
Procedure, shortened: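 In this screen, ME-180 cells in Opti-MEM with 0.5% dialyzed FBS received EC50 EGF and compound titrations for 5 h. AP-1 reporter beta-lactamase was detected via CCF4 ratio, giving AC50 for positive and negative modulators.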

[2] = NFAT Signaling Pathway (AID 444); conditions: Jurkat NFAT-bla M1, carbachol, beta-lactamase ratio, 5 h; at 17.2 µM (top of the series) unless noted;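 note: carbachol stimulus at about its EC50 of 1 µM final; % is set by controls: 0 for no effect and ±100 for the full control effect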
Procedure, shortened: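 Jurkat cells with NFAT-driven β-lactamase reporter and co-expressed M1 receptor, stimulated with carbachol (final 1 uM, ~EC50), compound titration, 5 h at 37 °C. CCF4 loaded 1 h at RT; 460/530 nm ratio gave %activity and AC50.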

[3] = Stat Signaling Pathway (AID 446); conditions: ME-180 SIE beta-lactamase reporter, IL-6 stimulated, 5 h; at 17.2 µM (top of the series) unless noted;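 note: ME-180 cervical cancer cells given 40 pM IL-6 alongside compound; SIE-controlled beta-lactamase reporter measured as 460/530 nm FRET emission ratio; % is set by controls: 0 for no effect and ±100 for the full control effect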
Procedure, shortened: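 Screening format detects activators and inhibitors alike: ME-180 SIE-bla cells stimulated at 40 pM IL-6 for 5 hrs with compound, then dual-emission beta-lactamase read at 405 nm excitation.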

[4] = molecular target: Glucocorticoid receptor (Homo sapiens) (UniProt P04150); experiment: GR-GFP Redistribution (AID 450;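 active = compounds whose dose series gives a full or clear partial fitted curve of increased nuclear translocation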; note: potency is the fitted concentration of half-maximal effect)
Chain of Glucocorticoid receptor (Homo sapiens) (P04150 whole entry, looked up): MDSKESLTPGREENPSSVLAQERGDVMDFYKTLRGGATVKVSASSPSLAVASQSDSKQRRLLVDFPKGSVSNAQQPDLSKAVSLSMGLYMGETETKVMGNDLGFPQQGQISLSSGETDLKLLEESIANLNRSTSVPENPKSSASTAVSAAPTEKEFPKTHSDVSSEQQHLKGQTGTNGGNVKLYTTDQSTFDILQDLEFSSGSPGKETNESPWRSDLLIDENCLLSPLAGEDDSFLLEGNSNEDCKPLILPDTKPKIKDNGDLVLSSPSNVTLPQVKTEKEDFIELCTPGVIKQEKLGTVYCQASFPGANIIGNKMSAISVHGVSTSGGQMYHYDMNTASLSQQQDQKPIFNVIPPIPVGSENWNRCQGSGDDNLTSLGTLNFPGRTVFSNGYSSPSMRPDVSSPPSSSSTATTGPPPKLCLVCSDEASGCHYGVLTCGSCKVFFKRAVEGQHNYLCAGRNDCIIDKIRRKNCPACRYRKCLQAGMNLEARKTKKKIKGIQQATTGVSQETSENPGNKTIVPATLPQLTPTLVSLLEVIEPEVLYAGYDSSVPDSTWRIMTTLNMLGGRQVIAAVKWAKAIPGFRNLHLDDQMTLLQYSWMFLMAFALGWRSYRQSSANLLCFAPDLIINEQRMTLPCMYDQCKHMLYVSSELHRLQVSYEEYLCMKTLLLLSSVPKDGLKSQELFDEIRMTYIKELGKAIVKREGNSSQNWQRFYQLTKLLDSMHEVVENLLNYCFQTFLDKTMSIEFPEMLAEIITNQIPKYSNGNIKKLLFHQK

O=C(O)C1CC(=O)n2c(nc3ccccc32)S1 (centres undefined)
inactive: activity change, negative = inhibition [1] -9.56% | activity change, negative = inhibition [2] -10.4% | activity, negative = inhibition [3] 6.25% | Potency [4] > 20.6 µM

Cc1cc(C)n(C(=O)CNC(=O)C2COc3ccccc3O2)n1 (centres undefined)
inactive: activity change, negative = inhibition [1] 15.9% | activity change, negative = inhibition [2] -7.83% | activity, negative = inhibition [3] 24.9% | Potency [4] > 20.6 µM

CCOC(=O)C(C)Oc1ccc2c(C)cc(=O)oc2c1C(C)=O (centres undefined)
inactive: activity change, negative = inhibition [1] 3.53% | activity change, negative = inhibition [2] 2.57% | activity, negative = inhibition [3] 4.2% | Potency [4] > 20.6 µM

O=C(CN1C(=O)c2ccccc2S1(=O)=O)NCCSCc1ccco1
inactive: activity change, negative = inhibition [1] -8.94% | activity change, negative = inhibition [2] 8.79% | activity, negative = inhibition [3] -4.36% | Potency [4] > 20.6 µM

Cc1cccc(C)c1NC(=O)CSCC(=O)c1ccc(O)c(O)c1
inactive: activity change, negative = inhibition [1] -12.4% | activity change, negative = inhibition [2] 22.8% | activity, negative = inhibition [3] -19.4% | Potency [4] > 20.6 µM

O=C(Nc1ncccc1Cl)c1cccc(F)c1
inactive: activity change, negative = inhibition [1] 2.04% | activity change, negative = inhibition [2] 4.8% | activity, negative = inhibition [3] 8.27% | Potency [4] > 20.6 µM

CCOC(=O)CSC1=C(C#N)C(c2ccc(C)cc2)C(C(=O)OC)C(=O)N1 (centres undefined)
inactive: activity change, negative = inhibition [1] 8.51% | activity change, negative = inhibition [2] 6.97% | activity, negative = inhibition [3] -7.08% | Potency [4] > 20.6 µM

COC(=O)C(NC(=O)c1ccco1)(Nc1ccc(Br)cn1)C(F)(F)F (centres undefined)
inactive: activity change, negative = inhibition [1] -10.6% | activity change, negative = inhibition [2] -10.8% | activity, negative = inhibition [3] -13% | Potency [4] > 20.6 µM

CCCOc1ccc(/C(O)=C2/C(=O)C(=O)N(CCN(C)C)C2c2ccc(OC)c(OC)c2)cc1 (centres undefined)
inactive: activity change, negative = inhibition [1] -7.95% | activity change, negative = inhibition [2] 5.84% | activity, negative = inhibition [3] -1.07% | Potency [4] > 20.6 µM

Cc1cccc(-c2nc(C#N)c(NC3CCCCC3)o2)c1
inactive: activity change, negative = inhibition [1] -27.9% | activity change, negative = inhibition [2] -26.6% | activity, negative = inhibition [3] -7.27% | Potency [4] > 20.6 µM

CC1(C(=O)CSc2n[nH]c(-c3ccccc3Cl)n2)CCC(=O)O1 (centres undefined)
inactive: activity change, negative = inhibition [1] 6.38% | activity change, negative = inhibition [2] 4.32% | activity, negative = inhibition [3] 0.984% | Potency [4] > 20.6 µM

C=C(Br)Cn1c(CCCC)nc2ccccc21
inactive: activity change, negative = inhibition [1] -12.4% | activity change, negative = inhibition [2] 1.5% | activity, negative = inhibition [3] 4.16% | Potency [4] > 20.6 µM

Cc1ccc(S(=O)(=O)/C(C#N)=C/c2c(N3CCN(C)CC3)nc3ccccn3c2=O)cc1
inactive: activity change, negative = inhibition [1] -12.9% | activity change, negative = inhibition [2] -5.08% | activity, negative = inhibition [3] 1.8% | Potency [4] > 20.6 µM

Cc1c(/C(O)=C2/C(=O)C(=O)N(CCCN3CCOCC3)C2c2ccncc2)cnn1-c1ccccc1 (centres undefined)
inactive: activity change, negative = inhibition [1] 5.29% | activity change, negative = inhibition [2] -3.84% | activity, negative = inhibition [3] 5.14% | Potency [4] > 20.6 µM

CCOC(=O)CNC(=O)Nc1ccccc1C(=O)OC
inactive: activity change, negative = inhibition [1] -9.77% | activity change, negative = inhibition [2] 12.3% | activity, negative = inhibition [3] 11.5% | Potency [4] > 20.6 µM

O=C1[C@@H]2[C@H](C(=O)N1O)[C@H]1C=C[C@@H]2C1
inactive: activity change, negative = inhibition [1] 5.39% | activity change, negative = inhibition [2] -15.3% | activity, negative = inhibition [3] 10.4% | Potency [4] > 20.6 µM

Clc1cccc(-c2nn3c(-c4cccc(Cl)c4)nnc3s2)c1
inactive: activity change, negative = inhibition [1] -10.3% | activity change, negative = inhibition [2] 1.34% | activity, negative = inhibition [3] 2.11% | Potency [4] > 20.6 µM

Cn1c(-n2c(-c3ccco3)nc3ccccc3c2=O)nc2ccccc21
inactive: activity change, negative = inhibition [1] -5.43% | activity change, negative = inhibition [2] -6.94% | activity, negative = inhibition [3] 9.91% | Potency [4] > 20.6 µM

CCCCc1c(C)nn(-c2nnc3c4ccccc4n(C)c3n2)c1C
inactive: activity change, negative = inhibition [1] -21.4% | activity change, negative = inhibition [2] -28.4% | activity, negative = inhibition [3] -8.34% | Potency [4] > 20.6 µM

CCOC(=O)C1=C(C)OC(N)=C(C#N)C1c1cc2ccccc2nc1N1CCCCC1 (centres undefined)
inactive: activity change, negative = inhibition [1] -11.2% | activity change, negative = inhibition [2] -20.1% | activity, negative = inhibition [3] 13.8% | Potency [4] > 20.6 µM

C=CCN(C(=O)CCC(=O)O)C1CC(=O)N(c2ccc(OCCC)cc2)C1=O (centres undefined)
inactive: activity change, negative = inhibition [1] 3.6% | activity change, negative = inhibition [2] -2.1% | activity, negative = inhibition [3] -6.77% | Potency [4] > 20.6 µM

Cc1nnc2n(Cc3ccccc3)c(=O)c3c4c(sc3n12)CN(Cc1ccccc1)CC4
inactive: activity change, negative = inhibition [1] 3.27% | activity change, negative = inhibition [2] -8.71% | activity, negative = inhibition [3] 5.01% | Potency [4] > 20.6 µM

CN(C)c1nc2n(c(=O)n1)C(C#N)CS2 (centres undefined)
inactive: activity change, negative = inhibition [1] -5.05% | activity change, negative = inhibition [2] 3.5% | activity, negative = inhibition [3] 5.84% | Potency [4] > 20.6 µM

CC1CCN(c2ncnc3c2cnn3Cc2ccc(Cl)cc2)CC1
inactive: activity change, negative = inhibition [1] -26% | activity change, negative = inhibition [2] -2.2% | activity, negative = inhibition [3] -11.4% | Potency [4] > 20.6 µM

Cc1cc(C)nc(N(C#N)CN2C(=O)c3ccccc3C2=O)n1
inactive: activity change, negative = inhibition [1] 2.24% | activity change, negative = inhibition [2] -1.49% | activity, negative = inhibition [3] 0.344% | Potency [4] > 20.6 µM

O=c1c(C=NCCCn2ccnc2)c(-c2ccccc2)[nH]n1-c1nc2ccccc2s1
inactive: activity change, negative = inhibition [1] -0.182% | activity change, negative = inhibition [2] -18.1% | activity, negative = inhibition [3] -15.5% | Potency [4] > 20.6 µM

From PubChem BioAssay (NCATS)
